This note sets out measurements from PubChem BioAssay AID435019 (Southern Research Specialized Biocontainment Screening …, 2010).

The structures appear in SMILES notation. The campaign covered roughly 2,300 compounds. About 1,200 (52%) were called active. How the calls were made is not given here. So high a share suggests a set chosen from earlier hits. Some of the results follow. Results with a measured potency or affinity are listed apart.

This experiment in a line: mammalian cell cytotoxicity, dose response, cytotoxicity control for M. tuberculosis inhibitor project (AID 435019).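 Further: lower values mean fewer viable cells so more cytotoxicity.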 To be noted: cytotoxicity counter-screen; series mostly up to 40 µM.
For the molecule `Oc1cccc(-c2nc3ccccc3s2)c1`, the outcome was inactive.
Then `Cc1nc2sccn2c(=O)c1CCN1CCC(=C(c2ccccc2)c2ccc(F)cc2)CC1`, with “inactive”.
The entry for `Nc1c(C(=O)NC2CCCCC2)nsc1C(=O)OCC(=O)NC1CCCCC1` is “inactive”.
Then `O=c1[nH]c(=O)n(C2CCCO2)cc1F` (centres undefined), with “inactive”; and `NN/C(=C\[N+](=O)[O-])Nc1ccc(Cl)cc1`, with “inactive”; and `Cc1ccc(CN2CCN(/N=C/c3ccc(Cl)c([N+](=O)[O-])c3)CC2)cc1`, with “inactive”.
With `CSc1ccc(CNC(=O)C2Cc3cc(S(=O)(=O)N4CCCCC4)ccc3N2C(C)=O)cc1` (centres undefined), the call was inactive.
On to `CC(C)CS(=O)(=O)C1=NN2C(=N)/C(=C\c3ccc(OC(=O)c4ccco4)cc3)C(=O)N=C2S1`, for which the outcome was inactive.
Then `CCCOC(=O)c1ccc(-c2ccc(C=O)o2)cc1`, with “inactive”.
In the case of `O/N=C/c1cn(-c2ccc(Cl)cc2)nn1`, the molecule was classed as inactive.
Then `COC(=O)CC(=O)N1CCN(c2ccc(Cl)c(Cl)c2)CC1`, with “inactive”; and `CSCCOC(=O)COc1ccc(/C=N/NC(=O)c2c(Cl)cnn2C)cc1`, with “inactive”.
Then `O=C1CCC(=O)N1CNc1ccc(Oc2ccccc2)cc1`, with “inactive”.
The entry for `O/N=C/c1ccc2ccccc2c1` is “inactive”; for `Nc1cc(C(=O)OCC(=O)NNC(=O)c2cccs2)ccc1Cl` it is “inactive”.
As for `CCCNc1nc(-c2cc(C(=O)Nc3ccccc3)on2)cc(C(C)C)n1`, the molecule was classed as inactive.
The entry for `CO/N=C(\Cn1ncc(N2CCCC2)c(Cl)c1=O)c1ccc(Cl)cc1` is “inactive”; for `O=C(COc1cc(O)c2c(=O)c3ccccc3oc2c1)OCc1ccccc1` it is “inactive”; for `C=CCC1(CC=C)CCCN1C(=O)c1cc(COc2ccc(-n3cncn3)cc2)on1` it is “inactive”.
The entry for `O=[N+]([O-])c1ccc(-c2csc(NN=C3CCCC3)n2)cc1` is “inactive”; for `Cn1nc(C(F)(F)F)c2cc(NC(=O)OCC(C)(C)C)sc21` it is “inactive”.
The entry for `CCCCCCN=C1CC(C)(C)CC(=O)/C1=C(/O)CCC` is “inactive”; for `S=C(NCCc1ccccc1)NN=C1CCCCCC1` it is “inactive”; for `Cc1occc1-c1nnc(SCC(=O)NCCc2ccccc2)o1` it is “inactive”.
Consider `O=S(Cc1ccc(Br)cc1)Cc1nnc(SCc2ccc(Cl)cc2)n1-c1ccccc1` (centres undefined), for which the molecule was called inactive.
Then `O=C(COC(=O)c1cccs1)c1ccccc1`, with “inactive”; and `COC(OC)c1ccnc(-c2ccc(OC(=O)c3cccs3)cc2)n1`, with “inactive”.
Then `CCOC(=O)c1ccc(OC(=O)CCCCCN=C(N)N)cc1`, with “inactive”.
Then `CC1(C)CC(=O)c2c(O)cc(OCc3ccc(Br)cc3)cc2O1`, with “inactive”; and `CCOc1ccc(NC(=O)CCc2nnc3ccc(N4CCC(C)CC4)nn23)cc1`, with “inactive”; and `Cc1ccc(C(C)C)c(OCC(=O)OCc2c(C)noc2C)c1`, with “inactive”.
On to `Cc1ccccc1Nc1nc(N)nc(COC(=O)c2ccc([N+](=O)[O-])o2)n1`, for which the result was inactive.
On to `Cc1ccc(Nc2nc(N)nc(CN3CCc4ccccc4C3)n2)cc1`, for which the outcome was inactive.
The entry for `CCOC(=O)CN(C#N)c1nc(N(C)C)nc(N(C)C)n1` is “inactive”; for `CN(C)N=Nc1nc[nH]c1C(N)=O` it is “inactive”.
Turning to `CCNc1nc(NCC)n2c(SC(C(=O)Nc3cc(C)ccc3C)c3ccccc3)nnc2n1` (centres undefined), the outcome was inactive.
The entry for `Cn1cc(/C=C2\C(=O)NC(=O)N(c3ccccc3)C2=O)c2ccccc21` is “inactive”; for `CC(C)(Oc1ccc(Cl)cc1)C(=O)OCC(=O)N1CCN(c2ccccc2)CC1` it is “inactive”; for `CC(C)Cn1c(N2CCN(C(=O)/C=C/c3ccccc3)CC2)nc2ccccc21` it is “inactive”.
For `CCN(CC)C(=O)Oc1ccc2c(=O)c(-c3ccc(OC)cc3)coc2c1`, the molecule was called inactive.
The entry for `CN(C)C(=O)C1C2NC(=S)N(c3ccc(Cl)cc3)C1(C)Oc1ccc(Cl)cc12` (centres undefined) is “inactive”.
For `COc1cc(NC(=O)C/C(C)=N/NC(=O)c2ccccn2)c(OC)cc1Cl`, the molecule was called inactive.
`O=c1oc2cc(O)ccc2c2ccccc12`: the molecule was called inactive.
With `Cc1ccc(-c2ccc(/C=N/c3ncn[nH]3)o2)cc1Cl`, the result was inactive.
The entry for `C=C(C)C1CC=C(C)/C(=N/NC(=O)CNc2ccc(OCC)cc2)C1` (centres undefined) is “inactive”; for `O=C(c1ccc(C#Cc2ccccc2)o1)N1CCN(c2ccccn2)CC1` it is “inactive”.
On to `CCCOC(=O)CSc1nc(N2CCOCC2)c2c(c1C#N)CC(C)(C)OC2`, for which the result was inactive.
The entry for `O=C(Oc1ccc(-c2cn3c(n2)SCC3)cc1)c1ccccc1` is “inactive”.
The entry for `CC(=Nc1ccc(C)c(C)c1)C1=C(O)CSC1=O` is “inactive”; for `Oc1ccccc1C=NC1=NN(c2cccc(C(F)(F)F)c2)CC1` it is “inactive”.
As to `Cc1nn(C(C)(C)C)c(NC(=O)c2ccc(Cl)cc2Cl)c1Br`, the molecule was classed as inactive.
On to `O=C(O)c1ccccc1C(=O)NNc1ccc(Cl)cc1Cl`, for which the result was inactive.
The entry for `O=C(C[n+]1cc(-c2ccc(Cl)cc2)n2c1CCC2)Nc1nc(-c2ccccc2)cs1` is “inactive”.
Then `COc1ccc(N=c2ssnc2Cl)cc1`, with “inactive”; and `O=C(CSc1cccc[n+]1[O-])c1cccs1`, with “inactive”; and `O=C(OCC(=O)N1CCCc2ccccc21)c1ccc(S(=O)(=O)C(F)F)cc1`, with “inactive”.
The entry for `CCN(CC)CCN(C(=O)c1ccc(S(=O)(=O)N2CCCC2)cc1)c1nc2cc(C)cc(C)c2s1` is “inactive”.
Consider `COc1cc(C(=O)N/N=C/c2cc([N+](=O)[O-])cs2)cc(OC)c1OC`, for which the molecule was called inactive.
The entry for `Cc1ccc(CN2CCN(Cc3ccc(-n4cccn4)cc3C)CC2CCO)cc1` (centres undefined) is “inactive”; for `COc1ccc(N=C/C=C2/C=C(c3ccccc3)OC(C)(C)O2)cc1` it is “inactive”.
Then `N#CC(C#N)=C(N)CSc1cccc[n+]1[O-]`, with “inactive”.
With `CCOc1ccc(-c2nn3c(-c4ccccc4)nnc3s2)cc1`, the call was inactive.
Regarding `CCOc1ccc(N=C(NC#N)SCC(=O)NC2CC2)cc1`, the molecule was classed as inactive.
Then `COc1ccc(Cc2nnc(SCC(=O)N(c3ccccc3)C(C)C)n(N)c2=O)cc1`, with “inactive”; and `CC(C)Oc1ccc(NC(=O)Oc2ccccc2)cc1`, with “inactive”.
On to `CC(c1nc2ccccc2c(=O)[nH]1)N(C)CCOc1ccc(Cl)cc1` (centres undefined), for which the result was inactive.
The entry for `CCOC(=O)C1CCN(C(=O)c2ccc3c(c2)NC(=O)/C(=C/c2ccccc2)S3)CC1` is “inactive”.
In the case of `CN(C)c1ccc(CNc2nc(-c3ccccc3)nn2S(C)(=O)=O)cc1`, the outcome was inactive.
For `Nc1ccc(N=Nc2ccccc2)c(N)n1`, the result was inactive.
With `C#CCOC(=O)/C(=C/c1ccc(F)cc1)NC(C)=O`, the outcome was inactive.
Take `Cc1ccc(C(=O)C[n+]2cc(-c3ccc(C)cc3)n3c2CCCCC3)cc1`: the outcome was inactive.
Then `COc1ccc(-n2c(-c3ccc(Cl)cc3)c[n+]3c2CCc2ccccc2-3)cc1`, with “inactive”.
Take `O=C(CN1CCN(Cc2ccc(Cl)cc2)CC1)N/N=C/C=C/c1ccccc1[N+](=O)[O-]`: the molecule was called inactive.
Then `O=S(=O)(Nc1ccc2[nH]ncc2c1)c1ccccc1Cl`, with “inactive”.
Then `CC(C)(C)C1CCc2nc(NC(=O)Cc3cn4ccsc4n3)sc2C1` (centres undefined), with “inactive”; and `COC(=O)[C@H](CCSC)NC(=O)N1CCN(c2cccc(C(F)(F)F)c2)CC1`, with “inactive”; and `Cc1cc2c(cc1C)/C(=N/NC(=O)c1ccccn1)CCC2`, with “inactive”.
Consider `O=C(NNC1CC(=O)N(c2ccc(Br)cc2)C1=O)c1ccccn1` (centres undefined), for which the result was inactive.
`Cc1nn(-c2ccccc2)c(Cl)c1C(=O)Nc1nnc(C2CCCCC2)s1`: the molecule was classed as inactive.
Regarding `Cc1nn(-c2ccccc2)c(Cl)c1/C=C/C(=O)c1ccccc1`, the call was inactive.
Then `Cc1cccc(C)c1OCCCCc1c(C)n[nH]c1C`, with “inactive”; and `COC(=O)CCc1sc(Nc2ccc(Br)cc2)nc1-c1ccc(OC)cc1`, with “inactive”; and `COC(=O)c1cc(-c2cccc(OC)c2)on1`, with “inactive”.
`COc1cccc(NC(=O)CNC(=O)Cn2cnc3sc4c(c3c2=O)CCCC4)c1`: the molecule was called inactive.
For `CCNC(=S)NN=C1c2ccccc2-c2ccccc21`, the molecule was classed as inactive.
With `Cn1/c(=N/NC(=O)c2cccc(OC(F)F)c2)sc2ccccc21`, the call was inactive.
Turning to `CC(OC(=O)COc1ccc(Nc2ccccc2)cc1)C(=O)N(C)c1ccccc1` (centres undefined), the call was inactive.
On to `C[n+]1c(-c2ccccc2)cc(CCCCc2cc(-c3ccccc3)[n+](C)c(-c3ccccc3)c2)cc1-c1ccccc1`, for which the molecule was classed as inactive.
Turning to `CC1CC(C)CN(C(=O)C2CCC(CNc3c(N4CCCCC4)c(=O)c3=O)CC2)C1` (centres undefined), the outcome was inactive.
The entry for `CCC(C)c1ccc2oc(-c3ccc(NC(=O)c4ncn[nH]4)cc3)nc2c1` (centres undefined) is “inactive”.
The entry for `CC(/C=C/C=C/c1ccccc1)=N\NC(=O)c1cccnc1` is “inactive”; for `CCC1CSC(Nc2ccc(C(=O)/C=C/c3cccc(C)c3)cc2)=N1` (centres undefined) it is “inactive”.
Then `CCOC(=O)COc1cc([N+](=O)[O-])cc2cccnc12`, with “inactive”; and `O=C(c1ccccc1)c1c[nH]c(C(=O)NNc2ccccc2)c1`, with “inactive”; and `COc1ccc(Cc2nc3ccc(C(=O)NCCCSC)cc3o2)cc1OC`, with “inactive”.
For `Cc1ncc(C23CC4CC(CC(C4)C2)C3)[nH]1`, the call was inactive.
`COc1cc(/C=C2\C(=O)NN(c3ccc(C)cc3)C2=O)cc([N+](=O)[O-])c1O`: the result was inactive.
As to `CC(C)(C)NC(=O)COC(=O)c1cc(Br)ccc1Cl`, the molecule was called inactive.
Then `Cc1nonc1OCCNCCNc1ccc([N+](=O)[O-])c2cccnc12`, with “inactive”.
Then `O=C1C(Br)=Cc2cccc3cccc1c23`, with “inactive”.
For `C=C[C@]1(C)C[C@@H](OC(=O)CSCCN(CC)CC)[C@]2(C)C(C)CC[C@]3(CCC(=O)[C@H]32)[C@@H](C)[C@@H]1O` (some centres undefined), the call was inactive.
Then `Cc1noc(C)c1COc1ccc(C(=O)OCC(=O)NC23CC4CC(CC(C4)C2)C3)cc1`, with “inactive”; and `O=Cc1ccc(-c2ccc(Cl)cc2Cl)[nH]1`, with “inactive”.
The entry for `O=C(N[C@H]1CCC(=O)N(CCSc2ccc(Br)cc2)CC1)OCc1ccccc1` is “inactive”; for `CN(C(=O)COC(=O)c1sc2ccccc2c1Cl)C1CCCCC1` it is “inactive”.
The entry for `N#CCCN(C(=O)COC(=O)CCc1c[nH]c2ccccc12)c1ccc(F)cc1` is “inactive”.
As to `COc1ccc(OC)c(C(=O)NC(CC(N)=O)c2ccc(NCc3ccc(F)c(F)c3)c([N+](=O)[O-])c2)c1` (centres undefined), the molecule was called inactive.
As to `O=[N+]([O-])c1cn(-c2nc(-c3ccco3)cc(C(F)(F)F)n2)cn1`, the result was inactive.
In the case of `CC(C)(O)C#Cc1ccc(C(=O)Nc2ccc3c(c2)OCO3)s1`, the outcome was inactive.
